# According to PubChem BioAssay (Tox21):
# Records with an inconclusive call do not appear. Entries that show only a call come without a potency. The source made the active and inactive calls. Unless noted, calls come from the whole dose curve; as a rule, active = well fitted curve in the direction sought with a large enough effect in the repeat runs; inconclusive = weak or mixed curves; inactive = no such curve, though single readings can be large; an effect the other way counts as inactive or inconclusive.
# Assays:
# [1] = qHTS assay to identify small molecule agonists of the estrogen receptor alpha (ER-alpha) signaling pathway in the presence of an antagonist - cell viability counter screen (AID 1259386);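 note: cells exposed to compounds for 22 h at 37 °C before the viability read; nearly all actives have a fitted effect of over 30% in size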; note: potency is the fitted concentration of half-maximal effect
# In short: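 The test measures whether compounds kill ER-alpha reporter cells (VM7Luc4E2) under antagonist co-treatment (ICI-182,780, 10.0nM). Fluorescence from CellTiter-Fluor is read after a 22hr exposure.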
# [2] = molecular target: Progesterone receptor (Homo sapiens) (UniProt P06401); assay: qHTS assay to identify small molecule antagonists of the progesterone receptor (PR) signaling pathway (AID 1346795; active = well fitted inhibition curve with a large enough effect in the signal ratio in the repeat runs, not every such curve was filed as active; the % refers to the signal ratio; note: potency is the fitted concentration of half-maximal effect)
# Sequence of Progesterone receptor (Homo sapiens) (P06401 whole entry, looked up): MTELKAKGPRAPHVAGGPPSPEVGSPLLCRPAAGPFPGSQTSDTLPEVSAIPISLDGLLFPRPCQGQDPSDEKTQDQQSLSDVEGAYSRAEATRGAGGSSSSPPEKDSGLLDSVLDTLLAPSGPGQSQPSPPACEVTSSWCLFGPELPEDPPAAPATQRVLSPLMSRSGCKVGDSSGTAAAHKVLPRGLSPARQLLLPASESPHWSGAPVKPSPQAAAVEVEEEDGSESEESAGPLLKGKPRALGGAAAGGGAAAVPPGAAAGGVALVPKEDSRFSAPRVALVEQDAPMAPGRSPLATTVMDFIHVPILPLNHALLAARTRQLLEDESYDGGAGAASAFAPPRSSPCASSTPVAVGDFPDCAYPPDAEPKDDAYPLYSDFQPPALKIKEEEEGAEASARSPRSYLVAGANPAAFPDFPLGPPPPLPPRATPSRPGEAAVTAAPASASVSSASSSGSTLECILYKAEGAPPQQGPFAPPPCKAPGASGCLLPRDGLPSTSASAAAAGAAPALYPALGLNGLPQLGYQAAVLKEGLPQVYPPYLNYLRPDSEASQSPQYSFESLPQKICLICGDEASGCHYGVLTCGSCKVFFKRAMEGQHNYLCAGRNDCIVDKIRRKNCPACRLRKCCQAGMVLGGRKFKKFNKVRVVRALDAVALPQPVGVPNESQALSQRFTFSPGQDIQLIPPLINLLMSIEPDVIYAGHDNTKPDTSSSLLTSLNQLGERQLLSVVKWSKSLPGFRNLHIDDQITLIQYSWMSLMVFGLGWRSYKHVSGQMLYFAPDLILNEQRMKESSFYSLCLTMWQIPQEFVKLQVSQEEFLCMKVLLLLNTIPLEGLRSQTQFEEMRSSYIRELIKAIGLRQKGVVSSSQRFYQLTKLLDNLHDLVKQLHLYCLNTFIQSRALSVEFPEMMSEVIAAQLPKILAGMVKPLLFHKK
# In short: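 Inhibition of R5020-induced (1 nM final) beta-lactamase reporter signal in PR-UAS-bla HEK293T cells was scored by FRET fluorescence after overnight (16 hr) compound treatment.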
# [3] = qHTS assay to identify small molecule antagonists of the TGF-beta/Smad signaling pathway - cell viability counter screen (AID 1346824); note: nearly all actives have a fitted effect of over 50% in size; note: potency is the fitted concentration of half-maximal effect
# In short: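 Cytotoxicity counter-screen run in the same wells as the beta-lactamase Smad reporter read: CellTiter-Glo luminescence after 30 min at room temperature. HEK 293T SBE-bla cells had 5 hr compound exposure at 37 C with TGF-beta1 (0.25 ng/mL stock).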
# [4] = qHTS assay to identify small molecule agonists of the TGF-beta/Smad signaling pathway - cell viability counter screen (AID 1346829); note: nearly all actives have a fitted effect of over 45% in size; note: potency is the fitted concentration of half-maximal effect
# In short: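 SBE-bla HEK 293T cells plated overnight, compound exposure 5 hr at 37 C. Viability read in the same wells by CellTiter-Glo luminescence after 30 min at room temperature, following the beta-lactamase read.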
# [5] = qHTS assay to identify small molecule agonists of the TGF-beta/Smad signaling pathway (AID 1346859; active = well fitted activation curve with a large enough effect in the signal ratio in the repeat runs, not every such curve was filed as active; the % refers to the signal ratio; note: series mostly up to about 77 µM)
# In short: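 Stable Smad binding element-beta-lactamase HEK 293T cells; 5 hr compound exposure at 37 C under 5% CO2; 2 hr room-temperature substrate step; fluorescence excited at 405 nm, collected at 460 nm and 530 nm.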
# [6] = molecular target: Thyrotropin-releasing hormone receptor (Homo sapiens) (UniProt P34981); assay: qHTS assay to identify small molecule antagonists of the thyrotropin-releasing hormone receptor (TRHR) signaling pathway (AID 1346877; active = well fitted inhibition curve with a large enough effect in the repeat runs, not every such curve was filed as active; note: series mostly up to about 51 µM)
# Sequence of Thyrotropin-releasing hormone receptor (Homo sapiens) (P34981 whole entry, looked up): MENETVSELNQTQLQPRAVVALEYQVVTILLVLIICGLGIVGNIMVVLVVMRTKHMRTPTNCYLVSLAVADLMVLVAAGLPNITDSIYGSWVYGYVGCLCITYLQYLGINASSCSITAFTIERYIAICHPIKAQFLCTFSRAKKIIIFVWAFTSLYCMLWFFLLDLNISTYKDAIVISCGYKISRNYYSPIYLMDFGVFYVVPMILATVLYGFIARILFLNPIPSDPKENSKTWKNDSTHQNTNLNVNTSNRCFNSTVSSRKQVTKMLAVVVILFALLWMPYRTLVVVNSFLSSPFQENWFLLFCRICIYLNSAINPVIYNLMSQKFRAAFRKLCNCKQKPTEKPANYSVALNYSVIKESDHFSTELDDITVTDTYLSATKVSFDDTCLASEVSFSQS
# In short: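 Overnight-plated (18 h, 37 °C) HEK293 cells expressing TRHR were dye-loaded 2 h, treated with compound, then stimulated with TRH at 1 nM final. Fluorescence intensity was captured every second for 3 min.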
# [7] = molecular target: Thyrotropin-releasing hormone receptor (Homo sapiens) (UniProt P34981); assay: qHTS assay to identify small molecule agonists of the thyrotropin-releasing hormone receptor (TRHR) signaling pathway (AID 1346891; calls by dose curve; note: potency is the fitted concentration of half-maximal effect;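 for activation: HEK293 cells expressing TRHR with calcium dye readout; series mostly up to about 58 µM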)
# In short: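 In 1536-format, 1500 TRHR-Hek293 cells per well grew 18 h, took up calcium dye for 2 h at 37 °C, received compound, and were read kinetically; 15-point titrations, triplicates.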
# [8] = qHTS assay to identify small molecule antagonists of the progesterone receptor (PR) signaling pathway - cell viability counter screen (AID 1346798); note: nearly all actives have a fitted effect of over 50% in size; note: potency is the fitted concentration of half-maximal effect
# In short: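 ATP content as viability readout: CellTiter-Glo luminescence, 30 min room temperature, in PR-UAS-bla HEK293T cells after 16 hr compound/R5020 treatment at 37C and 5% CO2.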
# [9] = qHTS assay to identify small molecule agonists of the progesterone receptor (PR) signaling pathway - cell viability counter screen (AID 1346799; calls by dose curve; note: nearly all actives have a fitted effect of over 45% in size; note: potency is the fitted concentration of half-maximal effect)
# In short: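 Cytotoxicity in PR-bla HEK293T cells: 16 h compound, 37C; CellTiter-Glo added post-FRET read; luminescence after 30 min RT.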
SMILES,Potency [1],Potency [2],Potency [3],Potency [4],outcome [5],Potency [6],Potency [7],Potency [8],Potency [9]
CCNS(=O)(=O)C(F)(F)C(F)(F)C(F)(F)C(F)(F)C(F)(F)C(F)(F)C(F)(F)C(F)(F)F,inactive,65.7 µM (active),inactive,inactive,inactive,inactive,inactive,,
O=C(NC(=O)c1ccccc1Cl)Nc1ccc(OC(F)(F)F)cc1,inactive,,inactive,inactive,inactive,,,,
CCCCn1cc[n+](C)c1.[Cl][Fe-]([Cl])([Cl])[Cl],inactive,,inactive,,inactive,,,inactive,
O=c1c2ccccc2c(=O)c2c1cc(Cl)c1[nH]c3c([nH]c12)c(Cl)cc1c(=O)c2ccccc2c(=O)c13,inactive,inactive,inactive,,inactive,inactive,inactive,,inactive
O=S1OCC2C(CO1)C1(Cl)C(Cl)=C(Cl)C2(Cl)C1(Cl)Cl (stereo not drawn),inactive,,inactive,inactive,inactive,,,61.1 µM (active),68.7 µM (active)
CC[C@H](C)[C@H]1O[C@]2(C=C[C@@H]1C)C[C@@H]1C[C@@H](C/C=C(\C)[C@@H](O[C@H]3C[C@H](OC)[C@@H](O[C@H]4C[C@H](OC)[C@@H](NC)[C@H](C)O4)[C@H](C)O3)[C@@H](C)/C=C/C=C3\CO[C@@H]4[C@H](O)C(C)=C[C@@H](C(=O)O1)[C@]34O)O2,27.3 µM (active),,17.4 µM (active),15.5 µM (active),,,,24.3 µM (active),13.7 µM (active)
CC(O)C(=O)[O][Hg][c]1ccccc1 (stereo not drawn),12.2 µM (active),,9.77 µM (active),17.4 µM (active),,,,4.86 µM (active),4.86 µM (active)
COC(=O)/C=C(\C)OP(=O)(OC)OC,inactive,,0.174 µM (active),inactive,inactive,inactive,,inactive,inactive
CO/N=C(/C1=NOCCO1)c1ccccc1Oc1ncnc(Oc2ccccc2Cl)c1F,27.3 µM (active),27.3 µM (active),,,inactive,inactive,inactive,,
O.O.O.O.O.O.O=S(=O)([O-])[O-].[Ni+2],inactive,,inactive,inactive,inactive,,,inactive,
Oc1cccc(Cl)c1Cl,inactive,,inactive,inactive,inactive,inactive,inactive,,27.4 µM (active)
[Cl-].[Cl-].[Cl-].[Yb+3],inactive,inactive,inactive,,inactive,,,inactive,
N#Cc1sc2c(=O)c3ccccc3c(=O)c=2sc1C#N,7.7 µM (active),,49 µM (active),,,,inactive,30.6 µM (active),30.6 µM (active)
Cc1ccc([N+](=O)[O-])[c]2c1[O][Hg]2,29.8 µM (active),,19 µM (active),,inactive,,,,5.31 µM (active)
[Cl][Hg][c]1ccccc1,17.2 µM (active),,19.5 µM (active),,,,,3.06 µM (active),3.06 µM (active)
COc1nc(C)nc(NC(=O)NS(=O)(=O)c2ccccc2Cl)n1,inactive,,inactive,inactive,inactive,inactive,,,inactive
Oc1cc(Cl)cc(Cl)c1,inactive,,inactive,inactive,inactive,inactive,inactive,,
N#Cc1c2ccccc2cc2ccccc12,inactive,,inactive,inactive,,,,,inactive
CCN(CC)Cc1nccn1-c1ccc([N+](=O)[O-])cc1C(=O)c1ccccc1Cl,inactive,,inactive,inactive,inactive,inactive,inactive,,inactive
CC(C)Br,inactive,,inactive,inactive,inactive,inactive,inactive,,inactive
Nc1ccc(N=Nc2ccccc2)cc1,30.6 µM (active),,inactive,inactive,inactive,inactive,inactive,,
COP(=S)(OC)Oc1ccc([N+](=O)[O-])c(C)c1,inactive,6.11 µM (active),inactive,,inactive,inactive,,inactive,
O=C(N[C@@H]1N=C(c2ccccc2F)c2cccc3c2N(CC3)C1=O)c1cc2ccccc2[nH]1,inactive,,inactive,inactive,inactive,,12 µM (active),inactive,inactive
CCN(CC)CCN1C(=O)CN=C(c2ccccc2F)c2cc(Cl)ccc21,inactive,,inactive,inactive,inactive,inactive,inactive,inactive,
CC(C)(C)c1ccc(OP(=O)(Oc2ccccc2)Oc2ccccc2)cc1,inactive,21.8 µM (active),inactive,inactive,inactive,inactive,inactive,,inactive
CC[C@]1(O)CC[C@H]2[C@@H]3CCC4=CCCC[C@@H]4[C@H]3CC[C@@]21C,inactive,,inactive,inactive,inactive,,,,
CCC(C)Nc1c([N+](=O)[O-])cc(C(C)(C)C)cc1[N+](=O)[O-] (stereo not drawn),inactive,,inactive,inactive,inactive,inactive,inactive,inactive,inactive
C[C@]12C/C(=C/O)C(=O)C[C@@H]1CC[C@@H]1[C@@H]2CC[C@@]2(C)[C@H]1CC[C@]2(C)O,inactive,,inactive,,,inactive,inactive,69.2 µM (active),77.7 µM (active)
CCNc1nc(NC(C)C(C)C)nc(SC)n1 (stereo not drawn),inactive,,inactive,inactive,inactive,,,inactive,inactive
